The values that follow come from PubChem BioAssay.

Assay [1] in a line: rapamycin-like changes in RPL19A-GFP expression – cell-based, S. cerevisiae, multiplex flow cytometry, primary screen (AID 1862).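 Note: lower values mimic rapamycin by blocking the RPL19A rise seen in DMSO cells.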 The note with it: S. cerevisiae RPL19A-GFP strain, flow cytometry fluorescence, 3 h; at 10 µM; stronger effect = lower value. On the technique in general: A flow cytometer gives signals particle by particle.
A short description of assay [2]: TOR pathway GLN3 branch reporter MEP2-GFP changes – S. cerevisiae, multiplex flow cytometry, primary screen (AID 1867;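 active = GFP response, as percent of the DMSO control, above the screen-wide mean plus 3 SD, about 139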;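 note: median GFP channel fluorescence of barcode-gated MEP2-GFP cells measured by flow cytometry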). The note with it: S. cerevisiae MEP2-GFP strain, 3 h, at 10 µM, stronger effect = higher value, 100% means same as DMSO wells.
Assay [3] is described as follows: TOR pathway RTG branch CIT2 reporter changes – S. cerevisiae, GFP fusion, multiplex flow cytometry, primary screen (AID 1870;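 active = percent response above a set limit, the screen-wide mean plus 3 SD, cut at about 130% in these data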;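 note: barcoded CIT2-GFP strain pooled with four other GFP strains with rapamycin as positive control; median GFP fluorescence per well over plate mean of DMSO wells so 100% = DMSO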). The note with it: S. cerevisiae CIT2-GFP expression, 3 h, at 10 µM, stronger effect = higher value.
Assay [4] is described as follows: TOR pathway LAP4-GFP level changes – S. cerevisiae, multiplex flow cytometry, primary screen (AID 1873;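 active = GFP signal, as percent of the solvent control, above the screen mean plus 3 SD, about 149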). The note with it: S. cerevisiae LAP4-GFP expression, 3 h, at 10 µM, stronger effect = higher value.
Assay [5] can be described thus: reduced mouse 2C T cell binding to pMHC/ICAM-1 vesicles – MLPCN validation set, flow cytometry, LFA-1/ICAM-1 modulator project, pilot screen (AID 2523;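 active = response below a set limit, under 55% cells CD8-positive and vesicle-bound, and CD8 cells' 90th-percentile brightness under 279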;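 for vesicle binding response: mean PE anti-B7-1 fluorescence of CD8+ cells relative to row control; 100% = QL9-loaded vesicles with DMSO vehicle in the same plate row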). The note with it: 2C mouse CD8+ T cells, at 7 µM, stronger effect = lower value; double positive events: measured here: CD8+/vesicle+ event percentage.
Assay [6] concerns the target Integrin beta-1 (Homo sapiens) + Integrin alpha-4 (Homo sapiens) (UniProt P13612+P05556). In words: alpha4beta1 integrin LIBS antibody binding reduction – U937 cells, HUTS-21 mAb, flow cytometry, validation set, VLA-4 allosteric modulator project, pilot screen (AID 2674;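 active = inhibition above 50%, about 3 SD of the validation set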;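 note: antibody binding induced by the VLA-4 ligand LDV present at three times its Kd; 0% = LDV ligand with antibody and no compound and 100% = antibody without LDV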). The note with it: HUTS-21 LIBS mAb binding, at 6.7 µM, stronger effect = higher value, binding induced by LDV ligand.

Assay [7] is described as follows: calorie-restriction mimetic ROS inhibitors, yeast – validation compound set, pilot screen (AID 2706;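 active = superoxide response below 65% of plate, a cut near 3 SD across the whole screen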;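 note: yeast exposed to compound for one week at 30 degrees C before staining; 100% = mean of all compound wells on the same plate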). The note with it: S. cerevisiae aging, superoxide DHE fluorescence; at 10 µM, stronger effect = lower value.
In assay [8] the target is Beta-adrenergic receptor kinase 1 (Homo sapiens) (UniProt P25098). The assay can be described thus: GRK2 binders displacing RNA aptamer, biochemical, validation, human GRK2, bead flow cytometry (AID 488806;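 active = aptamer binding inhibition above 30%, about 3 SD of noise from non-fluorescent compounds; inactive = inhibition at or below 30%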). The note with it: bead-bound GRK2, FAM-aptamer displacement, at 10 µM, stronger effect = higher value.
For assay [9], the target named is Beta-2 adrenergic receptor (Homo sapiens) (UniProt P07550). The assay can be described thus: agonist-induced loss of surface beta2AR – cell-based, FAP fluorogen, flow cytometry, validation set, pilot screen (AID 504459;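 active = percent response above 42, roughly 3 SD of non-fluorescent test compounds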;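 note: agonist-driven loss of surface beta2AR via internalization measured by FAP dye flow cytometry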). The note with it: Am2.2-beta2AR cells, at 10 µM, stronger effect = higher value.
Assay [10] deals with AP-2 complex subunit beta (Homo sapiens) (UniProt P63010). In words: beta-arrestin/AP2 interaction blockers – biochemical, validation set, GST-AP2 beads, flow cytometry, pilot screen (AID 504541;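 active = inhibition above 54%, about 3 SD of non-fluorescent compounds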;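 note: AP2 carries R879A mutation and is captured from E. coli lysate; bead-bound FITC arrestin peptide fluorescence measuring arrestin peptide binding to AP2; 0% = DMSO wells and 100% = excess unlabeled arrestin peptide control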). The note with it: FITC arrestin peptide, at 10 µM, stronger effect = higher value, AP2 beta2 appendage fragment, R879A mutant.
A short description of assay [11]: cytosolic pH regulators acting via V-ATPase – S. cerevisiae, pHLuorin, HTS validation (AID 504600; in the data active = response above about 15%;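 note: plate controls were DMSO for no effect and reference compound for full effect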). The note with it: V-ATPase proton transport, at 10 µM, stronger effect = higher value.
The subject of assay [12] is anti-desmoglein-3 scFv antibody binding to human DSG3. The assay can be described thus: blockers of pathogenic pemphigus antibody–desmoglein-3 binding – biochemical, validation compound set, bead-based, flow cytometry, pilot screen (AID 588368;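 active = binding below the plate cutoff, the plate median minus 3 SD, with a reading above zero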;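 note: signal is the median channel fluorescence of bead-bound GFP antibody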). The note with it: Protein G beads, DSG3-Fc, scFv-GFP binding, at 10 µM, stronger effect = lower value.
A short description of assay [13]: Nile Red efflux blockade in pump-expressing yeast – validation compound set, multiplex, phenotypic, pilot screen (AID 588506;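 active = efflux inhibition above 0.42, the validation set average plus 4 SD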;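 note: Nile Red retained in cells so higher fluorescence means more efflux inhibition; 0 = negative control wells and 1 = enniatin B 25 µM full block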). The note with it: S. cerevisiae pump-expressing triplex, Nile Red efflux flow cytometry; at 10 µM; stronger effect = higher value; the pumps come from Candida albicans.
The target in assay [14] is ATP-binding cassette sub-family B member 6 (Homo sapiens) (UniProt Q9NP58). In words: blockers of ABCB6-driven porphyrin uptake – K562-ABCB6 cells, flow cytometry, validation set, pilot screen (AID 588550;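 active = inhibition above the screen-wide mean plus 3 SD, about 51%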;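 note: 0% = DMSO wells and 100% = benzethonium chloride 70 µM positive control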). The note with it: K562-ABCB6 porphyrin accumulation, 1 h, at 10 µM, stronger effect = higher value.
Assay [15] in a line: AML differentiation inducers, ER-HoxA9 marrow cells – cell-based, GFP/MAC1 double positive, flow cytometry, validation set, primary screen (AID 588685;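 active = differentiation response of at least 50%, scaled between solvent and reference control, from cells with both markers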;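 note: compound exposure lasts four days before antibody staining and flow analysis; 0% = DMSO wells and 100% = 5 µM fulvestrant positive control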). The note with it: stronger effect = higher value, normalized: vehicle 0, fulvestrant 100.
Assay [16] in a line: hit retest on RPL19A-GFP reporter strain – cell-based, S. cerevisiae, flow cytometry, cherry picks, mother/daughter gates, confirmation (AID 2270;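 active = GFP response below 50% of the DMSO control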). The note with it: 3 h, at 10 µM, stronger effect = lower value, 100 = same GFP as DMSO wells.
Assay [17] in a line: yeast TOR pathway reporter LAP4-GFP change – cell-based, cherry picks, flow cytometry, mother/daughter gates, confirmation (AID 2271;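 active = GFP response above 150% of the DMSO control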;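 note: ratio of sample to DMSO plate mean so 100% equals DMSO level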). The note with it: S. cerevisiae LAP4-GFP strain, 3 h, at 10 µM, stronger effect = higher value, 100 means same as DMSO control.
Assay [18] in a line: TOR pathway reporter MEP2-GFP, retest of hits – S. cerevisiae, flow cytometry GFP, cherry picks, confirmation (AID 2272;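 active = GFP response above 150% of the DMSO control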;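 note: ratio of well signal to plate DMSO mean so 100% equals DMSO level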). The note with it: S. cerevisiae MEP2-GFP strain, 3 h, at 10 µM, stronger effect = higher value.
A short description of assay [19]: TOR pathway CIT2 reporter hit retest – S. cerevisiae, GFP fusion, cherry picks, mother/daughter gates, confirmation (AID 2274;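 active = GFP response above 150% of the DMSO level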). The note with it: S. cerevisiae CIT2-GFP strain, flow cytometry, 3 h, at 10 µM, stronger effect = higher value.
[20] abbreviates: measured here: daughter cell gate.
Where [21] appears, read: measured here: mother cell gate.
The mark [22] stands for this setting: measured here: daughter cell gate response.
The mark [23] stands for this setting: measured here: mother cell gate response.

Records with an inconclusive call do not appear. Calls of active or inactive are those of the source. Cut-off read from the data, not from the text of the source, unless noted: active = percent of DMSO control GFP below about 86%; inactive = the rest, inconclusive results apart.

Sequence of Integrin beta-1 (Homo sapiens) + Integrin alpha-4 (Homo sapiens) (P05556 whole entry, looked up): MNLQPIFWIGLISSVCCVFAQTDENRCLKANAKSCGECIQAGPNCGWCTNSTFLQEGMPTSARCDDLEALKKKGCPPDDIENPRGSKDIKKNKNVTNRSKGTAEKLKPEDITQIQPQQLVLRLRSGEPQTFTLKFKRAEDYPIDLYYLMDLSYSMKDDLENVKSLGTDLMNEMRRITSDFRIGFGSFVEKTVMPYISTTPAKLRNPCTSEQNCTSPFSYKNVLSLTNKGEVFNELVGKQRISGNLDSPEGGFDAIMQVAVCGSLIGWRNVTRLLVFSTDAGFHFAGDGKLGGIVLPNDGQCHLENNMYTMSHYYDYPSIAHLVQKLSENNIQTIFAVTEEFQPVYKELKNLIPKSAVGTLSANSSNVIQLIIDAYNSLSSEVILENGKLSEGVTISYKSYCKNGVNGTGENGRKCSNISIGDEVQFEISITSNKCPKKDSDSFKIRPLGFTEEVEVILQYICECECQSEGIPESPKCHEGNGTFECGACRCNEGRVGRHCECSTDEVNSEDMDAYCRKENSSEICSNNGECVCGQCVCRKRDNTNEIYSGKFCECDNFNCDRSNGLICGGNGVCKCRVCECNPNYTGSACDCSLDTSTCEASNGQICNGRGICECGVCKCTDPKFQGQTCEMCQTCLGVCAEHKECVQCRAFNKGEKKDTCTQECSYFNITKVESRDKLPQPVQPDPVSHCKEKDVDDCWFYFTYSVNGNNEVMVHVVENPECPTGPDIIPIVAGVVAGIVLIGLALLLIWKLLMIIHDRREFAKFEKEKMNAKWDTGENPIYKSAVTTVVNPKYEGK
Sequence of Integrin beta-1 (Homo sapiens) + Integrin alpha-4 (Homo sapiens) (P13612 whole entry, looked up): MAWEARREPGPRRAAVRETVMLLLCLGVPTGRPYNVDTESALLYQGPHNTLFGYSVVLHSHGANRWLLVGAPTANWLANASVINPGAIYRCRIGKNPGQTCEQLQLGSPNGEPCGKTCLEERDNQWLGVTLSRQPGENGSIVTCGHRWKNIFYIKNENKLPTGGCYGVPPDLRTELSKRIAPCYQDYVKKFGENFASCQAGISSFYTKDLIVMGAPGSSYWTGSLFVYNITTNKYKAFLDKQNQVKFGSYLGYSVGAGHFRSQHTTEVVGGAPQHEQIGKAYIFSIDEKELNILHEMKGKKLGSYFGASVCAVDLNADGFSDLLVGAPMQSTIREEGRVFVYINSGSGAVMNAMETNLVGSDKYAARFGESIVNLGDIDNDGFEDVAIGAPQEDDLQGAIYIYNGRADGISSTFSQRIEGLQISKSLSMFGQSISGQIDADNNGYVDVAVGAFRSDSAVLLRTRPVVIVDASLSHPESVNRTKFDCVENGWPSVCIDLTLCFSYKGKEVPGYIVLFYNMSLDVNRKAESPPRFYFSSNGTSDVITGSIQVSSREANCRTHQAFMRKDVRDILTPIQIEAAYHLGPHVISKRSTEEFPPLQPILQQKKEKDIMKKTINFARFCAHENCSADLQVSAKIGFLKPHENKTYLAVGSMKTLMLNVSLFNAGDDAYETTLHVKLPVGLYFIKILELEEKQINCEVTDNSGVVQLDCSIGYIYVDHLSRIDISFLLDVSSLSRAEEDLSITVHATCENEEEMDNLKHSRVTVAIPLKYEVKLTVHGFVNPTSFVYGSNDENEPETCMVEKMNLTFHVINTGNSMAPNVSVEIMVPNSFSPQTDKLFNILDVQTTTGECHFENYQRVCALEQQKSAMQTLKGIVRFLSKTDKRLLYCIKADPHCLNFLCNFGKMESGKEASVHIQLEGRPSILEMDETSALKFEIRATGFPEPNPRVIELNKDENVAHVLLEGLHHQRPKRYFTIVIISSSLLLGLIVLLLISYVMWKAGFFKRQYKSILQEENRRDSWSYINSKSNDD
Sequence of ATP-binding cassette sub-family B member 6 (Homo sapiens) (Q9NP58 whole entry, looked up): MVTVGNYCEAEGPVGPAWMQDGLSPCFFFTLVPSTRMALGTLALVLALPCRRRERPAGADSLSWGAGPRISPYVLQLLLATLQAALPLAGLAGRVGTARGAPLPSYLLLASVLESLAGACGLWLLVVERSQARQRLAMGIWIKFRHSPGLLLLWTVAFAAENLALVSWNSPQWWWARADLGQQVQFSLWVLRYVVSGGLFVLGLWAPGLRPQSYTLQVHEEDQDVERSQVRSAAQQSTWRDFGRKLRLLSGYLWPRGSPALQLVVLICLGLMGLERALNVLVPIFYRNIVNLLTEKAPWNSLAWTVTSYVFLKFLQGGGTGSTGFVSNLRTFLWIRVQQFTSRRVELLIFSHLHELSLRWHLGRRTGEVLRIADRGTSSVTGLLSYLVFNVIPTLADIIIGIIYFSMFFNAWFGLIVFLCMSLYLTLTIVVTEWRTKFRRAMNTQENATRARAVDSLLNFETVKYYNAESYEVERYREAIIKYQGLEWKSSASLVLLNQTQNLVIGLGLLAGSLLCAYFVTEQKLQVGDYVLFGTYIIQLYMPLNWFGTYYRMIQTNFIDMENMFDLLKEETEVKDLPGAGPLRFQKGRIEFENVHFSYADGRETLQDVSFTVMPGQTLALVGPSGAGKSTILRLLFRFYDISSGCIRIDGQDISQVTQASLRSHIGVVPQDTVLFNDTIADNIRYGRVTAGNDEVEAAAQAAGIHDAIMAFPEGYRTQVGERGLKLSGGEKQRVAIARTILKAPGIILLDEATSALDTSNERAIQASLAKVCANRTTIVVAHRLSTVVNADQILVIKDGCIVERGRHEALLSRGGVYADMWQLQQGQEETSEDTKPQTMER
Sequence of Beta-2 adrenergic receptor (Homo sapiens) (P07550 whole entry, looked up): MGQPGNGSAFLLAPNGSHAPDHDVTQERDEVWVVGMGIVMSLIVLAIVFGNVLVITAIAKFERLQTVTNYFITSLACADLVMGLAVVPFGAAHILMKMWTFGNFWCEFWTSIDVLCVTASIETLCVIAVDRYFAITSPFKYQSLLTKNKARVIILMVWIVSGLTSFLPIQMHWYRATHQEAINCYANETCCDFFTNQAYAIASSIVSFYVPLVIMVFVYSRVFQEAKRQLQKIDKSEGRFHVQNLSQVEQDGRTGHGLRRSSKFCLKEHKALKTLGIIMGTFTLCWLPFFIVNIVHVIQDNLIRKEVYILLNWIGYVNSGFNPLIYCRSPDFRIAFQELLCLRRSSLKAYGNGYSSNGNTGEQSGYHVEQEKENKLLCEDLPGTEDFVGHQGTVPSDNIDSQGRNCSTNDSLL
Sequence of Beta-adrenergic receptor kinase 1 (Homo sapiens) (P25098 whole entry, looked up): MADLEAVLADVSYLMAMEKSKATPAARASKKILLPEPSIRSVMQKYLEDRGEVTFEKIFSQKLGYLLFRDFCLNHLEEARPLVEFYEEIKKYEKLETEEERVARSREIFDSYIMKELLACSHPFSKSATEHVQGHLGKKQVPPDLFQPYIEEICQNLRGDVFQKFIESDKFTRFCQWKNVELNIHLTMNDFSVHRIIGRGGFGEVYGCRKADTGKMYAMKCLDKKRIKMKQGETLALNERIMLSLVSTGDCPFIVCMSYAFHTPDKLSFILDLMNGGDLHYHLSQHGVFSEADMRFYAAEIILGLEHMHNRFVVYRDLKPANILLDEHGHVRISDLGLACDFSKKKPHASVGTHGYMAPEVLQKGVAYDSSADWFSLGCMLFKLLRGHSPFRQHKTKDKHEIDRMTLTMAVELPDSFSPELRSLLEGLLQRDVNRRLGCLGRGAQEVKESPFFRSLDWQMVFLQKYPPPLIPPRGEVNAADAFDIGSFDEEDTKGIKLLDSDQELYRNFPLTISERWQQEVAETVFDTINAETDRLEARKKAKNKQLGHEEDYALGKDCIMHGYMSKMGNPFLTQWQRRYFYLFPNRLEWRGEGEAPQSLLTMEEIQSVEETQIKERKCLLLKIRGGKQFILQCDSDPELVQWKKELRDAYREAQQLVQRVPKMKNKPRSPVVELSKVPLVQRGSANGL
Sequence of AP-2 complex subunit beta (Homo sapiens) (P63010 whole entry, looked up, the tested form may be a part, one chain of several): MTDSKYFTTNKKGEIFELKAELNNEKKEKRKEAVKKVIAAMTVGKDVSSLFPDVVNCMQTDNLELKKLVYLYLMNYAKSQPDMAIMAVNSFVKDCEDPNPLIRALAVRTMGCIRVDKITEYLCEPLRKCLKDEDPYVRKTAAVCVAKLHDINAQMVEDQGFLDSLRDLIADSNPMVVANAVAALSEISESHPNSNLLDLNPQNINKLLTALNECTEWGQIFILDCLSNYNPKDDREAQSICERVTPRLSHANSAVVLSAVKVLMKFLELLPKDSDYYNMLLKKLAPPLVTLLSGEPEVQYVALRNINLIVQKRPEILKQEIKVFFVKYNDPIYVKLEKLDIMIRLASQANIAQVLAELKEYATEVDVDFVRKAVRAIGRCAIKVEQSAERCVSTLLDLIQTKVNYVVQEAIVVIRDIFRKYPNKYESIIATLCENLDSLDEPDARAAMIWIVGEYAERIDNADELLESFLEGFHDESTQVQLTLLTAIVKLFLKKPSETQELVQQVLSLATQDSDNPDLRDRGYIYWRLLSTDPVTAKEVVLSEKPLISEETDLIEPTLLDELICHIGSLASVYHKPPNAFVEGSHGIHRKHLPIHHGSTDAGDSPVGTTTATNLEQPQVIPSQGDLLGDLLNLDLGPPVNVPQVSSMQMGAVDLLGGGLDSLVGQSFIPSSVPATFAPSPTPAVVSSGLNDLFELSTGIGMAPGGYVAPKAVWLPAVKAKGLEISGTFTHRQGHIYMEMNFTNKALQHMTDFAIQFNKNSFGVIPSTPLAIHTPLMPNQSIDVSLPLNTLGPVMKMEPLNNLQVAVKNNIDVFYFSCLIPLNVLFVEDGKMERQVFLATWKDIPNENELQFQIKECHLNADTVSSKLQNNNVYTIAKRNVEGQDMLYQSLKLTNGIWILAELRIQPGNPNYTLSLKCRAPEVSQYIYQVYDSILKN

A word on the inhibition: it is the relative decrease from the control value, in per cent. Turning to `COc1cc2c(cc1OC)C(Cc1ccc(O)cc1)N(C)CC2` (configuration not stated), the percent of DMSO control GFP in [1] was 99% (inactive). For the same compound, the GFP response vs DMSO is 127% (inactive) in assay [2] and 80.9% (inactive) in [4]. Further, the percent response of DMSO control in [3] is 108% (inactive). This compound registered a double positive events in assay [5] of 56%. The vesicle binding response in assay [5] was 289% (inactive). Further, the inhibition in [6] was 8.4% (inactive); in [10], 2.93% (inactive); in assay [14] it was 8% (inactive). The superoxide response (% of plate) in [7] is 104% (inactive). For the same compound, the aptamer binding inhibition in [8] is 4% (inactive). In addition, the response in assay [9] was -6.53% (inactive); in assay [11], 0.76% (inactive). In assay [12], the binding (% of control) is 108% (inactive). Also, in [13], the efflux inhibition (fraction of control) is 0.27 (inactive). The differentiation response in [15] is 2.46% (inactive).
For the compound `COc1cccc(N2C(=O)[C@H]3C(C(=O)c4cnccn4)=NN[C@H]3C2=O)c1`, the percent of DMSO control GFP in [1] was 93.5% (inactive). Moreover, the GFP response vs DMSO in [2] is 123% (inactive); in [4] it was 79.8% (inactive). Moreover, the percent response of DMSO control in [3] was 111% (inactive). The same compound showed a double positive events in assay [5] of 63.5%. In addition, the vesicle binding response in [5] was 191% (inactive). The figures for the inhibition in assay [6], in [10] and in assay [14] were 14.2% (inactive), -1.17% (inactive) and 8% (inactive), respectively. Further, the superoxide response (% of plate) in assay [7] was 106% (inactive). In assay [8], the aptamer binding inhibition was 2% (inactive). For the same compound, the response is -6.07% (inactive) in assay [9] and -1.86% (inactive) in [11]. For the same compound, the binding (% of control) in assay [12] is 98.9% (inactive). Moreover, in assay [13], the efflux inhibition (fraction of control) is -0.13 (inactive). Moreover, the differentiation response in [15] is -4.91% (inactive).
As for `Cc1c(OC(=O)CNC(=O)OC(C)(C)C)ccc2c3c(c(=O)oc12)CCC3`, the percent of DMSO control GFP in assay [1] was 93.3% (inactive). The GFP response vs DMSO in [2] is 123% (inactive); in assay [4], 80.3% (inactive). In addition, the percent response of DMSO control in assay [3] is 90% (inactive). Also, the double positive events in assay [5] was determined as 60.3%. Moreover, the vesicle binding response in [5] is 210% (inactive). In addition, the inhibition in assay [6] is 9.37% (inactive); in [10], 4.15% (inactive); in assay [14], 1% (inactive). The superoxide response (% of plate) in assay [7] was 101% (inactive). In assay [8], the aptamer binding inhibition is -1% (inactive). Also, the response in assay [9] is -1.96% (inactive); in assay [11], 0.35% (inactive). Besides, the binding (% of control) in assay [12] was 107% (inactive). Also, in assay [13], the efflux inhibition (fraction of control) was 0.01 (inactive). In addition, the differentiation response in assay [15] was 0% (inactive).
Turning to `O=C1NC2(Nc3ccccc31)C(=O)Nc1ccc(Br)cc12` (configuration not stated), in assay [1], the percent of DMSO control GFP was 91.7% (inactive). For the same compound, the GFP response vs DMSO is 127% (inactive) in assay [2] and 85.8% (inactive) in assay [4]. Moreover, in assay [3], the percent response of DMSO control was 102% (inactive). In assay [5], this compound gave a double positive events of 72%. The vesicle binding response in assay [5] is 220% (inactive). The inhibition is -3.24% (inactive) in assay [6], 1.97% (inactive) in assay [10] and 9% (inactive) in [14]. Moreover, in assay [7], the superoxide response (% of plate) was 102% (inactive). In addition, the aptamer binding inhibition in assay [8] was 2% (inactive). Further, the response was -4.23% (inactive) in assay [9] and 1.05% (inactive) in assay [11]. In addition, the binding (% of control) in assay [12] is 98.7% (inactive). The efflux inhibition (fraction of control) in [13] is -0.13 (inactive). Further, in assay [15], the differentiation response is 0% (inactive).
For the compound `CCOC(=O)C(=Cc1ccc(F)cc1)C(=O)OCC`, the GFP response vs DMSO in assay [16] is 101% (inactive); in [16] (setting [20]), 101%; in assay [16] (setting [21]), 100%; in assay [18], 100% (inactive). Besides, the GFP response relative to DMSO is 107% (inactive) in assay [17], 102% in assay [17] (setting [22]) and 111% in assay [17] (setting [23]). Besides, the GFP response, % of DMSO in assay [19] is 93.9% (inactive); in [19] (setting [20]), 94.8%; in assay [19] (setting [21]), 92.3%.
As for `O=C(O)c1ccc(N/N=C/c2c(F)cccc2Cl)cc1`, the GFP response vs DMSO in [16] was 99.5% (inactive); in assay [16] (setting [20]) it was 100%; in assay [16] (setting [21]), 98.1%; in assay [18], 108% (inactive). The figures for the GFP response relative to DMSO in assay [17], in assay [17] (setting [22]) and in assay [17] (setting [23]) were 124% (inactive), 121% and 124%, respectively. The GFP response, % of DMSO in assay [19] was 96.4% (inactive); in assay [19] (setting [20]), 92.7%; in [19] (setting [21]), 94.5%.
Consider `CCCc1[nH]nc2c1C(c1ccc(OC(=O)N3CCOCC3)cc1)C(C#N)=C(N)O2` (configuration not stated), for which the GFP response vs DMSO is 98.2% (inactive) in assay [16], 97.1% in assay [16] (setting [20]), 96.4% in assay [16] (setting [21]) and 100% (inactive) in assay [18]. Besides, the GFP response relative to DMSO in assay [17] is 97.9% (inactive); in assay [17] (setting [22]) it was 94.4%; in assay [17] (setting [23]), 94%. The GFP response, % of DMSO in [19] was 101% (inactive).
